In assay [1] the test system is Wnt5a (protein binding on small-molecule microarray). In words: Wnt5a binders on small-molecule microarray, primary screen, biophysical, 635/667 nm fluorescence (AID 1142).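 Note: fluorescence read at 667 nm with signal to noise per printed feature.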 The settings on record: 635 nm fluorescence, higher = more signal.
Assay [2] can be described thus: cell viability in Huh7 cells, primary screen, cytotoxicity control for HCV replication inhibitor project, CellTiter-Glo luminescence, basal, 48 h (AID 1143).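 Note: Huh7 hepatoma cells carrying a hepatitis C replication reporter with no stimulus; test concentration not given here.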 The following applies: Huh7 HCV replicon, higher = more signal, called active from +8 up or from −8 down. Background: In ATP-based viability assays light output follows the ATP content of the culture.
Assay [3] can be described thus: P. aeruginosa biofilm formation inhibitors, primary screen, PAO1 strain, BacTiter-Glo luminescence, LB-PBS (AID 1144). The following applies: 12 h, higher = more signal.
Assay [4] is described as follows: CREB reporter modulators without forskolin, primary screen, cell-based, PC12, CRE-LacZ reporter, unstimulated (AID 1145). The following applies: no forskolin, luminescence, 4.5 h, higher = more signal, called active from +8 up or from −8 down.
The nature of assay [5]: CREB reporter modulators under forskolin, primary screen, cell-based, PC12, CRE-LacZ reporter, forskolin-stimulated (AID 1146).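 Note: PC12 cells with 6xCRE LacZ reporter stimulated by forskolin 10 µM; beta-galactosidase reporter signal reflecting CREB driven transcription.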 The settings on record: luminescence, 4.5 h, higher = more signal, called active from +8 up or from −8 down.
Assay [6] concerns the target Streptavidin (Streptomyces avidinii) (UniProt P22629). In words: streptavidin binders on small-molecule microarray, primary screen, artefact control for SMM compound annotation, biophysical, 635/667 nm fluorescence (AID 1147).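 Note: signal reflects streptavidin binding to arrayed compounds as a control protein.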 The following applies: streptavidin binding, higher = more signal.
The nature of assay [7]: small-molecule binders of probe aInhba, primary screen, biochemical, small-molecule microarray, 635/667 nm fluorescence (AID 1148).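 Note: score merges 667nm spot fluorescence with signal-to-noise for antibody binding to printed compounds.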 The following applies: higher = more signal.
For assay [8], the target named is Torsin-1A (Homo sapiens) (UniProt O14656). In words: torsin A binders from cell lysate, primary screen, small-molecule microarray, wild-type, 635/667 nm (AID 1149). The settings on record: COS7 hTOR1A-WT lysate, 635 nm fluorescence, higher = more signal.
Sequence of Torsin-1A (Homo sapiens) (O14656 whole entry, looked up): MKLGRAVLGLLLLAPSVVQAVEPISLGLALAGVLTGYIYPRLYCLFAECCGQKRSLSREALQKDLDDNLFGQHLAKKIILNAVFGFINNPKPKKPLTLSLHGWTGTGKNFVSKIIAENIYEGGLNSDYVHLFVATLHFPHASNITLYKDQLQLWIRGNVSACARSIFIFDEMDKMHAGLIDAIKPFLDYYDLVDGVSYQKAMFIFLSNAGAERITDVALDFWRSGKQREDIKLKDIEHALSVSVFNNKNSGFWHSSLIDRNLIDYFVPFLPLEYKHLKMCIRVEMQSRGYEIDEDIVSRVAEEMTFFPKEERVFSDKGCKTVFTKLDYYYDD
Assay [9] shares this target. In words: small-molecule binders of mutant TOR1A in lysate, primary screen, cell lysate, small-molecule microarray, COS7 lysate, 635/667 nm fluorescence (AID 1150).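 Note: score pools 667 nm emission and signal to noise measuring lysate protein binding.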 The settings on record: COS7 hTOR1A mutant lysate, 635 nm fluorescence, higher = more signal.
Assay [10] relates to Sonic hedgehog protein (Shh). As to the kind of experiment: small-molecule binders of Shh protein, primary screen, biochemical, small-molecule microarray, 635/667 nm fluorescence (AID 1151).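 Note: Shh protein binding to compounds spotted on small-molecule microarray slides; score combines spot fluorescence intensity with signal-to-noise across triplicate slides.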 The following applies: small-molecule microarray binding, 635 nm fluorescence; higher = more signal.
A short description of assay [11]: E. coli DRC41 culture turbidity changes, primary screen, E. coli filamentation inducer project, strain DRC41, OD650, 48 h (AID 1152).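 Note: E. coli MC1000 strain DRC41 lacking acrAB efflux pump and sulA.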 The following applies: E. coli DRC41 (acrAB sulA), higher = more signal, called active from +8 up or from −8 down.
Assay [12] in a line: small-molecule binders of probe aLefty1, primary screen, biochemical, small-molecule microarray, 635/667 nm fluorescence (AID 1153).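 Note: score merges spot fluorescence with signal-to-noise ratio from the scanned slide images.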 The following applies: higher = more signal.
Assay [13] in a line: PSAC antagonists in infected red cells, primary screen, cell-based, P. falciparum Indochina, OD700, 1 h (AID 1154). The settings on record: P. falciparum Indochina infected RBC osmotic lysis, higher = more signal, called active from +8 up or from −8 down.
Assay [14] can be described thus: PSAC antagonists in infected red cells, primary screen, cell-based, P. falciparum Indochina, OD700, 2 h (AID 1155).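 Note: lysis reports solute entry through the parasite surface anion channel PSAC; channel blockers reduce lysis of infected cells.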 The settings on record: P. falciparum Indochina infected erythrocytes, osmotic lysis OD700; higher = more signal, called active from +8 up or from −8 down.
A short description of assay [15]: osmotic lysis modulators in infected erythrocytes, primary screen, PSAC antagonist project, cell-based, P. falciparum Indochina, OD700, 3 h (AID 1156). The following applies: higher = more signal, called active from +8 up or from −8 down.
Assay [16] is described as follows: PSAC antagonists in infected red cells, primary screen, cell-based, P. falciparum Indochina, OD700, 18 h (AID 1157). The following applies: P. falciparum Indochina infected erythrocytes, osmotic lysis OD700, 18 h; higher = more signal, called active from +8 up or from −8 down.
A short description of assay [17]: modulators of S6 phosphorylation in cells, primary screen, cell-based, A549, cytoblot, luminescence, serum-stimulated (AID 1158).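 Note: serum-stimulated A549 lung adenocarcinoma cells; signal is phosphorylated S6 detected by cytoblot immunostaining with HRP secondary.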 The following applies: A549 phospho-S6 cytoblot, 5 h, higher = more signal.
The target in assay [18] is NADPH oxidase 2 (Homo sapiens) (UniProt P04839). As to the kind of experiment: NOX2-dependent H2O2 signal modulators, primary screen, NOX inhibitor project, cell-based, HEK293-NOX2, PMA-stimulated, Amplex Red fluorescence (AID 1159). Note: test concentration not given here. The settings on record: 45 min, higher = more signal, called active from +8 up or from −8 down.
Sequence of NADPH oxidase 2 (Homo sapiens) (P04839 whole entry, looked up): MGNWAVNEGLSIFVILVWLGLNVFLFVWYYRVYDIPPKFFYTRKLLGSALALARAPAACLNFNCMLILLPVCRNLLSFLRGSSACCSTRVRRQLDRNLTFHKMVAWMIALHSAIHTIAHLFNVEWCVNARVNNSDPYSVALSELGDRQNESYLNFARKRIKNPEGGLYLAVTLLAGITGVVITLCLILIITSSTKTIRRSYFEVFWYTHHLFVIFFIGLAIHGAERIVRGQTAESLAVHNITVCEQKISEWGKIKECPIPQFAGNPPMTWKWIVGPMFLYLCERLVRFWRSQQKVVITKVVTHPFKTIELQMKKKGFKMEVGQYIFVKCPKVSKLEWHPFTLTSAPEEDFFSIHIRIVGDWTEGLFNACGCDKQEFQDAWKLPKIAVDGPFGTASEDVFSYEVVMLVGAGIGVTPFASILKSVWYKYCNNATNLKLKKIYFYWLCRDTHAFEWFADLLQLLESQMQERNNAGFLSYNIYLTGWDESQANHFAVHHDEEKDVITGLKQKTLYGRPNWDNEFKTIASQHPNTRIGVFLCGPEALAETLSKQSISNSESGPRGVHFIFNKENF
Assay [19] concerns the target NADPH oxidase 4 (Homo sapiens) (UniProt Q9NPH5). In words: NOX4-dependent H2O2 signal modulators, primary screen, NOX inhibitor project, cell-based, HEK293-NOX4, tetracycline-induced, Amplex Red fluorescence (AID 1160). The settings on record: 45 min, higher = more signal, called active from +8 up or from −8 down.
In assay [20] the target is NADPH oxidase 5 (Homo sapiens) (UniProt Q96PH1). As to the kind of experiment: NOX5-dependent H2O2 signal modulators, primary screen, NOX inhibitor project, cell-based, HEK293-NOX5, Amplex Red fluorescence (AID 1161). The settings on record: HEK293-NOX5, ionomycin, 45 min, higher = more signal.
Sequence of NADPH oxidase 5 (Homo sapiens) (Q96PH1 whole entry, looked up): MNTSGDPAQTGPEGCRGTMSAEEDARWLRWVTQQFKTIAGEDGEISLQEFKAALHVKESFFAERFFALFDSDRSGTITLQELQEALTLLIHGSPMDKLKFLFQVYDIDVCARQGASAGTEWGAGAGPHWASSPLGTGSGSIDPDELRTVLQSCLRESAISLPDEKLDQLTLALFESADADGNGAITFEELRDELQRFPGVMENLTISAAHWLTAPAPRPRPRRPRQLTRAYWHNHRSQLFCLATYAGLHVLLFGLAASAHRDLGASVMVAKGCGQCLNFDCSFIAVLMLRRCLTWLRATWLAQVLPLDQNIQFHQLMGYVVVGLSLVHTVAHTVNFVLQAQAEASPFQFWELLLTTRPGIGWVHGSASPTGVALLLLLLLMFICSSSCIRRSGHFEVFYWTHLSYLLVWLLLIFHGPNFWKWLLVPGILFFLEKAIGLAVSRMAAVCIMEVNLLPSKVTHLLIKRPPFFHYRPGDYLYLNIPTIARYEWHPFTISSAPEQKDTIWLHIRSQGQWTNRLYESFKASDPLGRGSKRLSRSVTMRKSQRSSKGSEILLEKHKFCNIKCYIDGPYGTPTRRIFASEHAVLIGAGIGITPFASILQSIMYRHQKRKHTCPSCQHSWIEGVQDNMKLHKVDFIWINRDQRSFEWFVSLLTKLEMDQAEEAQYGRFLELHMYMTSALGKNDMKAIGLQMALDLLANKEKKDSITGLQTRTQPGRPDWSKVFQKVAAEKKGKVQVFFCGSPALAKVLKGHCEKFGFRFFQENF

Active and inactive are the calls of the source. Unless noted, the rule behind the calls is not given here.

Sequence of NADPH oxidase 4 (Homo sapiens) (Q9NPH5 whole entry, looked up): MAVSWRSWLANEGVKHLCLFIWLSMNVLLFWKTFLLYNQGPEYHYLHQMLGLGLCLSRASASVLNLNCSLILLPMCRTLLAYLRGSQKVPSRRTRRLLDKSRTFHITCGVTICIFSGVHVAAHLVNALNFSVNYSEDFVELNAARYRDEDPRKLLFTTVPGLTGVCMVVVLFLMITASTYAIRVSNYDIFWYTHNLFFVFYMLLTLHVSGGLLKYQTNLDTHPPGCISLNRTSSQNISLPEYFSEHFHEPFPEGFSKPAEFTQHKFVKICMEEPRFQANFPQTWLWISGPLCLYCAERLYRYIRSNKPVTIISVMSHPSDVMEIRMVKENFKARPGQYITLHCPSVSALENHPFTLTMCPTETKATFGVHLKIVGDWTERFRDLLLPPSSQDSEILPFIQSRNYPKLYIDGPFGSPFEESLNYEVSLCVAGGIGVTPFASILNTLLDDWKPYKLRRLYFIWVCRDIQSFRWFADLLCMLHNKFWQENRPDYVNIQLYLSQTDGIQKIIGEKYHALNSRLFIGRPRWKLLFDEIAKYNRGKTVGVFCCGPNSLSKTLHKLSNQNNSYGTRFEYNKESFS
Sequence of Streptavidin (Streptomyces avidinii) (P22629 whole entry, looked up): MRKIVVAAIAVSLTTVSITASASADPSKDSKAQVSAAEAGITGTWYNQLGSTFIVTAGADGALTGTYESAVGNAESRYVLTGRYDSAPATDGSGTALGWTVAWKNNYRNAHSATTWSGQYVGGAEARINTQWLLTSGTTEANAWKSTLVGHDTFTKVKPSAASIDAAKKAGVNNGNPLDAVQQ

Turning to `CN1C(=O)C2C=CC(C(O)C(c3ccccc3)c3ccccc3)N(NC(=O)OC(C)(C)C)C2C1=O` (stereo not given), the composite z-score in [1] was 0.843; in [6], 1.68; in assay [7] it was 0.72; with Torsin-1A (Homo sapiens) [8], -0.05; with Torsin-1A (Homo sapiens) [9], 0.848; in assay [10] it was -0.587. Further, the composite z-score in assay [12] came out at 0.771. Further, the z-score is -0.0027 (inactive) in assay [2]; 0.417 (inactive) in assay [3]; -0.136 (inactive) in assay [4]; 0.0964 (inactive) in assay [5]; -1.41 (inactive) in assay [11]; 1.41 (inactive) in assay [13]. Moreover, the z-score in assay [14] is 0.742 (inactive); in [15], -0.343 (inactive); in [16], 0.804 (inactive); in assay [17], -1.16; in assay [18], -0.343 (inactive); in assay [19], -4.7 (inactive). In addition, the z-score in assay [20] was -1.76.
For `[N-]=[N+]=Nc1ccccc1C[C@@]1(C(N)=O)N=C(c2ccc(OCCCO)cc2)O[C@@H]1c1ccccc1`, the composite z-score in assay [1] was 0.0445; in assay [6], 1.08; in assay [7], 0.0561; in the assay with Torsin-1A (Homo sapiens) [8], 0.296; in the assay with Torsin-1A (Homo sapiens) [9], 0.355; in assay [10] it was -0.714. The same compound registered a composite z-score in [12] of 0.506. The z-score in assay [2] is -4.04 (inactive); in assay [3] it was -0.616 (inactive); in assay [4], 0.377 (inactive); in [5], -1.39 (inactive); in assay [11], -0.307 (inactive); in assay [13] it was 27.3 (active). The z-score in assay [14] was 22.4 (active); in assay [15] it was 2.73 (inactive); in assay [16] it was 2.47 (inactive); in assay [17] it was 1.4; in [18], -2.2 (inactive); in assay [19] it was 0.249 (inactive). In assay [20], this compound returned a z-score of -1.75.
With `COc1ccc([Si](C)(C)[C@@H]2[C@@H](CCO)O[C@]3(C(=O)N(Cc4ccc(NC(C)=O)cc4)c4ccccc43)[C@H]2C)cc1`, the composite z-score in assay [1] was 0.913; in assay [6], 0.627; in assay [7], 0.16; in the assay with Torsin-1A (Homo sapiens) [8] it was 0.412; in the assay with Torsin-1A (Homo sapiens) [9], 1.21; in assay [10], 1.35. The composite z-score in assay [12] was found to be 0.16. Moreover, the z-score in [2] is -8.01 (active); in assay [3] it was 0.525 (inactive); in [4] it was 3.57 (inactive); in assay [5], -2.33 (inactive); in assay [11], 0.694 (inactive); in assay [13], 23 (active). Besides, the z-score is 7.13 (inactive) in [14]; -0.199 (inactive) in assay [15]; 0.0087 (inactive) in assay [16]; 0.339 in assay [17]; -0.371 (inactive) in assay [18]; -0.0308 (inactive) in assay [19]. The z-score in [20] came out at 0.207.
As to `CN1C(=O)[C@@]2(CCC(=O)OC(C)(C)C)N=C(c3ccc(OCCCO)cc3)O[C@H]2c2ccccc21`, the composite z-score is 0.0942 in [1]; -0.235 in assay [6]; 0.0649 in assay [7]; -0.132 with Torsin-1A (Homo sapiens) [8]; 0.43 with Torsin-1A (Homo sapiens) [9]; 1.5 in assay [10]. Besides, the composite z-score in assay [12] is 0.0959. Further, the z-score in assay [2] is -4.68 (inactive); in assay [3], -1.73 (inactive); in assay [4], 0.652 (inactive); in assay [5] it was -1.92 (inactive); in assay [11], 1.02 (inactive); in assay [13], 30.8 (active). The z-score in assay [14] was 26.6 (active); in [15], 1.7 (inactive); in assay [16], 1.11 (inactive); in assay [17], 1.09; in assay [18], -2.05 (inactive); in assay [19] it was 0.112 (inactive). Also, the z-score in assay [20] was -1.43.
As to `O=C1[C@H]2[C@H]3[C@H](O)[C@H](O)CC(=NOCc4ccccc4)[C@@H]3CC[C@H]2C(=O)N1C1CCCCC1`, the composite z-score in [1] was 0.0062; in assay [6], -0.0498; in assay [7], -0.533; with Torsin-1A (Homo sapiens) [8] it was -0.0289; with Torsin-1A (Homo sapiens) [9], -0.47; in [10], -0.317. In assay [12], this compound displayed a composite z-score of 0.056. For the same compound, the z-score is -0.48 (inactive) in assay [2]; 0.774 (inactive) in assay [3]; 0.519 (inactive) in assay [4]; 0.182 (inactive) in assay [5]; -0.501 (inactive) in assay [11]; 2.79 (inactive) in assay [13]. Further, the z-score was 0.322 (inactive) in assay [14]; 0.28 (inactive) in assay [15]; 0.352 (inactive) in [16]; -0.206 in [17]; 1.56 (inactive) in assay [18]; 0.568 (inactive) in assay [19]. Also, in assay [20], the z-score was -0.818.
Turning to `O=C1c2ccccc2[C@@]2(Cc3ccccc3N(C3CC3)C2=O)[C@H](c2ccc(CO)cc2)N1Cc1ccccc1C(F)(F)F`, the composite z-score in assay [1] was -0.145; in [6] it was -1.07; in [7] it was 0.21; with Torsin-1A (Homo sapiens) [8], -1.02; with Torsin-1A (Homo sapiens) [9], -0.77; in assay [10], -0.537. In addition, the composite z-score in assay [12] amounted to 0.566. In addition, the z-score was -4.35 (inactive) in assay [2]; -0.459 (inactive) in assay [3]; -0.258 (inactive) in [4]; -0.0879 (inactive) in assay [5]; -0.262 (inactive) in assay [11]; 0.949 (inactive) in [13]. Moreover, the z-score in [14] is -0.28 (inactive); in [15], -0.31 (inactive); in [16], -1.41 (inactive); in assay [17], 1.01; in assay [18], 0.136 (inactive); in assay [19] it was -1.4 (inactive). This compound came in with a z-score in assay [20] of -0.129.
With `O=C1[C@H]2[C@H]3[C@H](O)[C@H](O)CC(=NOCc4ccccc4)[C@H]3CC[C@H]2C(=O)N1c1cccc(Oc2ccccc2)c1`, the composite z-score was determined as 0.242 in assay [1]; 0.293 in assay [6]; 0.0108 in [7]; 0.294 with Torsin-1A (Homo sapiens) [8]; 0.363 with Torsin-1A (Homo sapiens) [9]; 1.24 in assay [10]. Further, in assay [12], the composite z-score was -0.0193. Moreover, the z-score in [2] is -2.26 (inactive); in assay [3], 0.768 (inactive); in assay [4], -0.384 (inactive); in [5], -0.271 (inactive); in assay [11] it was 0.0144 (inactive); in assay [13] it was 6.64 (inactive). The z-score in assay [14] is 1.42 (inactive); in assay [15], 0.969 (inactive); in [16], 0.525 (inactive); in [17] it was -0.219; in assay [18], -1.86 (inactive); in assay [19], -1.01 (inactive). Besides, the z-score in assay [20] was -3.91.
Regarding `CC(C)[C@@H](OCc1ccccc1)[C@H](C)C=NO[C@H](C)c1cn([C@H](CO)Cc2ccccc2)nn1`, the composite z-score in assay [1] was 0.231; in assay [6], 0.808; in [7] it was -0.126; with Torsin-1A (Homo sapiens) [8], 0.353; with Torsin-1A (Homo sapiens) [9], 1.15; in [10], 0.29. In assay [12], this compound registered a composite z-score of -0.448. For the same compound, the z-score in assay [2] was -1.28 (inactive); in assay [3] it was 0.403 (inactive); in assay [4], 0.987 (inactive); in [5], -0.437 (inactive); in assay [11], -0.489 (inactive); in [13], -0.146 (inactive). For the same compound, the z-score is -1.75 (inactive) in assay [14]; -0.525 (inactive) in [15]; -2.28 (inactive) in assay [16]; 1.99 in assay [17]; -2.23 (inactive) in assay [18]; -0.147 (inactive) in assay [19]. Further, the z-score in assay [20] was -1.41.

(Values after PubChem BioAssay.)
